Results from PubChem BioAssay AID1159580 (chemical genetic matrix, 2015).
Among all 5,500 compounds or so, about 2,000 (36%) were called active. About 18% were inconclusive and are not listed. Cut-off read from the data, not from the text of the source: active = normalized growth mostly below about 0.91 (no sharp cut-off); inconclusive = no clear call, values can overlap the other calls; inactive = mostly above about 0.92. This is one part of the list.

Assay: chemical genetic growth profiling, strain panel (AID 1159580);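 note: tested at 20 µM; growth read once vehicle control cultures reached saturation at 30 °C; 1 = growth at the plate median or of vehicle wells; lower values mean less growth of the strain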
Conditions: growth OD

Measured: normalized growth

CC[C@@H](C(=O)[C@@H](C)[C@@H](O)[C@H](C)[C@@H]1O[C@@H]([C@@H](CC)C(=O)O)CC[C@@H]1C)[C@H]1OC2(C=C[C@@H](O)[C@]3(CC[C@@](C)([C@H]4CC[C@](O)(CC)[C@H](C)O4)O3)O2)[C@H](C)C[C@@H]1C (some centres undefined)
inactive: S. cerevisiae deletion strains, locus YKL009W, strain mrt4, active compounds read low 0.934 | S. cerevisiae deletion strains, locus YKL068W, active compounds read low 1.02 | S. cerevisiae deletion strains, locus YKL190W, strain CNB1, active compounds read low 0.925 | S. cerevisiae deletion strains, locus YKR026C, strain gcn3, active compounds read low 0.933 | S. cerevisiae deletion strains, locus YKR091W, strain srl3, active compounds read low 0.937 | S. cerevisiae deletion strains, locus YLR058C, strain SHM2, active compounds read low 0.935 | S. cerevisiae deletion strains, locus YLR320W, strain mms22, active compounds read low 0.928 | S. cerevisiae deletion strains, locus YLR330W, strain CHS5, active compounds read low 0.927 | S. cerevisiae deletion strains, locus YLR342W, strain FKS1 (second series), active compounds read low 0.821 | S. cerevisiae deletion strains, locus YLR357W, strain rsc2, active compounds read low 0.988 | S. cerevisiae deletion strains, locus YLR384C, strain iki3, active compounds read low 0.954 | S. cerevisiae deletion strains, locus YML016C, strain PPZ1, active compounds read low 0.978 | S. cerevisiae deletion strains, locus YMR058W, strain fet3, active compounds read low 0.908 | S. cerevisiae deletion strains, locus YMR078C, strain ctf18, active compounds read low 0.937 | S. cerevisiae deletion strains, locus YMR125W, strain sto1, active compounds read low 0.932 | S. cerevisiae deletion strains, locus YMR129W, active compounds read low 0.937 | S. cerevisiae deletion strains, locus YMR307W, strain GAS1, active compounds read low 0.801 | S. cerevisiae deletion strains, locus YNL067W, strain RPL9B, active compounds read low 0.963 | S. cerevisiae deletion strains, locus YNL071W, strain lat1, active compounds read low 0.96 | S. cerevisiae deletion strains, locus YNL128W, strain TEP1, active compounds read low 0.969 | S. cerevisiae deletion strains, locus YNL153C, strain GIM3, active compounds read low 0.911 | S. cerevisiae deletion strains, locus YNL248C, strain rpa49, active compounds read low 0.95 | S. cerevisiae deletion strains, locus YNL322C, strain KRE1 (second series), active compounds read low 0.963 | S. cerevisiae deletion strains, locus YNR049C, strain mso1, active compounds read low 0.923 | S. cerevisiae deletion strains, locus YOL012C, strain htz1 1.26 | S. cerevisiae deletion strains, locus YOR001W, strain rrp6, active compounds read low 0.909 | S. cerevisiae deletion strains, locus YOR080W, strain dia2, active compounds read low 0.961 | S. cerevisiae deletion strains, locus YOR184W, strain ser1, active compounds read low 0.892 | S. cerevisiae deletion strains, locus YPL055C, strain LGE1, active compounds read low 0.934 | S. cerevisiae deletion strains, locus YPL078C, strain atp4, active compounds read low 0.939 | S. cerevisiae deletion strains, locus YPL106C, strain sse1, active compounds read low 0.932 | S. cerevisiae deletion strains, locus YPR141C, strain kar3, active compounds read low 1 | S. cerevisiae strains, strain wild type, active compounds read low 0.925
active: S. cerevisiae deletion strains, locus YJR066W, strain TOR1, active compounds read low 0.237 | S. cerevisiae deletion strains, locus YKL085W, strain MDH1 (second series), active compounds read low 0.812 | S. cerevisiae deletion strains, locus YKL085W, strain MDH1, active compounds read low 0.812 | S. cerevisiae deletion strains, locus YKL160W, strain elf1, active compounds read low 0.879 | S. cerevisiae deletion strains, locus YKR001C, strain vps1, active compounds read low 0.108 | S. cerevisiae deletion strains, locus YLL001W, strain dnm1, active compounds read low 0.833 | S. cerevisiae deletion strains, locus YLL026W, active compounds read low 0.892 | S. cerevisiae deletion strains, locus YLL041C, strain sdh2, active compounds read low 0.926 | S. cerevisiae deletion strains, locus YLR027C, strain aat2, active compounds read low 0.858 | S. cerevisiae deletion strains, locus YLR039C, strain RIC1, active compounds read low 0.294 | S. cerevisiae deletion strains, locus YLR102C, strain apc9, active compounds read low 0.905 | S. cerevisiae deletion strains, locus YLR113W, strain HOG1, active compounds read low 0.176 | S. cerevisiae deletion strains, locus YLR221C, strain rsa3, active compounds read low 0.856 | S. cerevisiae deletion strains, locus YLR258W, strain gsy2, active compounds read low 0.842 | S. cerevisiae deletion strains, locus YLR262C, strain YPT6 (second series), active compounds read low 0.662 | S. cerevisiae deletion strains, locus YLR262C, strain YPT6, active compounds read low 0.183 | S. cerevisiae deletion strains, locus YLR268W, strain sec22, active compounds read low 0.843 | S. cerevisiae deletion strains, locus YLR342W, strain FKS1, active compounds read low 0.852 | S. cerevisiae deletion strains, locus YLR370C, strain arc18, active compounds read low 0.608 | S. cerevisiae deletion strains, locus YLR371W, strain rom2, active compounds read low 0.624 | S. cerevisiae deletion strains, locus YLR418C, strain cdc73, active compounds read low 0.681 | S. cerevisiae deletion strains, locus YML032C, strain rad52, active compounds read low 0.882 | S. cerevisiae deletion strains, locus YML120C, strain ndi1, active compounds read low 0.847 | S. cerevisiae deletion strains, locus YML124C, strain tub3, active compounds read low 0.887 | S. cerevisiae deletion strains, locus YMR205C, strain PFK2, active compounds read low 0.79 | S. cerevisiae deletion strains, locus YMR223W, strain ubp8, active compounds read low 0.838 | S. cerevisiae deletion strains, locus YMR231W, strain pep5, active compounds read low 0.0726 | S. cerevisiae deletion strains, locus YNL183C, strain NPR1, active compounds read low 0.143 | S. cerevisiae deletion strains, locus YNL209W, strain ssb2, active compounds read low 0.916 | S. cerevisiae deletion strains, locus YNL233W, strain BNI4, active compounds read low 0.861 | S. cerevisiae deletion strains, locus YNL250W, strain rad50, active compounds read low 0.868 | S. cerevisiae deletion strains, locus YNL271C, strain bni1, active compounds read low 0.814 | S. cerevisiae deletion strains, locus YNL298W, strain CLA4, active compounds read low 0.439 | S. cerevisiae deletion strains, locus YNL307C, strain MCK1, active compounds read low 0.862 | S. cerevisiae deletion strains, locus YNR052C, strain pop2, active compounds read low 0.735 | S. cerevisiae deletion strains, locus YOL006C, strain TOP1, active compounds read low 0.192 | S. cerevisiae deletion strains, locus YOL147C, strain pex11, active compounds read low 0.884 | S. cerevisiae deletion strains, locus YOR061W, strain CKA2, active compounds read low 0.642 | S. cerevisiae deletion strains, locus YOR069W, strain VPS5, active compounds read low 0.797 | S. cerevisiae deletion strains, locus YOR070C, strain gyp1, active compounds read low 0.9 | S. cerevisiae deletion strains, locus YOR083W, strain WHI5, active compounds read low 0.855 | S. cerevisiae deletion strains, locus YOR106W, strain vam3, active compounds read low 0.0692 | S. cerevisiae deletion strains, locus YOR136W, strain idh2, active compounds read low 0.905 | S. cerevisiae deletion strains, locus YOR144C, strain elg1, active compounds read low 0.885 | S. cerevisiae deletion strains, locus YOR231W, strain MKK1, active compounds read low 0.201 | S. cerevisiae deletion strains, locus YOR265W, strain rbl2, active compounds read low 0.897 | S. cerevisiae deletion strains, locus YOR270C, strain vph1, active compounds read low 0.287 | S. cerevisiae deletion strains, locus YOR290C, strain snf2, active compounds read low 0.863 | S. cerevisiae deletion strains, locus YOR316C, strain cot1, active compounds read low 0.908 | S. cerevisiae deletion strains, locus YPL051W, strain arl3, active compounds read low 0.721 | S. cerevisiae deletion strains, locus YPL240C, strain hsp82, active compounds read low 0.922 | S. cerevisiae deletion strains, locus YPL256C, strain CLN2, active compounds read low 0.265 | S. cerevisiae deletion strains, locus YPR119W, strain clb2, active compounds read low 0.92 | S. cerevisiae deletion strains, locus YPR163C, strain tif3, active compounds read low 0.538 | S. cerevisiae deletion strains, locus YPR167C, strain met16, active compounds read low 0.865 | S. cerevisiae deletion strains, strain wtn01, active compounds read low 0.815
